# Screening data from PubChem BioAssay.
# Kir21 block: inhibitors of mouse Kir2.1 inward-rectifier potassium channel; P35561; B-score at 10 µM; HEK293-Kir2.1, FluxOR thallium flux fluorescence; active compounds read low; hit rate 0.85% among 310,000;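 active = fluorescence ratio B-score at or below minus 3 SD of library scores, with starting-brightness B-score within 2 SD, cut at about -4.2 in these data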;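 also: channel flux triggered by added potassium and thallium sulfate stimulus; B-score of peak minus minimum fluorescence over baseline after thallium stimulus; more negative B-score means stronger Kir2.1 block with less thallium influx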
# Target sequence (P35561 whole entry, looked up): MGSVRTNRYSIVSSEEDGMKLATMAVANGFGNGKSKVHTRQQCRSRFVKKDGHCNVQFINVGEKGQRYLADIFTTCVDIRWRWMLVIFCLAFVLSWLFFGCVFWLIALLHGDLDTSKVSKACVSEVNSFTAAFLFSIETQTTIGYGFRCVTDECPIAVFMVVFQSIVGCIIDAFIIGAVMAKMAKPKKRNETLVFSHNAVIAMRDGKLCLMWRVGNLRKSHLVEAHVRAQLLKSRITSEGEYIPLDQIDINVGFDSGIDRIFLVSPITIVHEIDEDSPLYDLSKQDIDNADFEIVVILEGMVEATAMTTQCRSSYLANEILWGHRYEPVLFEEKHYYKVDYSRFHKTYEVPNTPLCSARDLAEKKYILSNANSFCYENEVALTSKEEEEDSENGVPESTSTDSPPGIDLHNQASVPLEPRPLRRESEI
# GPR7 antag: human neuropeptides B/W receptor 1 antagonism; inhibition, % at 4.4 µM; hit rate 1.1% among 290,000; GPR7-expressing cells, fluorescence antagonist assay; in the data active = inhibition above about 16%, passing the limit was not always enough;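 also: cells stimulated with the agonist NPW; 0% = agonist with vehicle and 100% = vehicle without agonist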
# CHT allo act: allosterically activates the human high affinity choline transporter | Q9GZV3 | B-score at 10 µM | hit rate 0.49% among 310,000 | AID 488977 | CHT-expressing cells, membrane potential dye, choline EC20; active compounds read high; LV-AA mutant CHT in HEK293 cells;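 active = initial fluorescence not abnormally high and integrated response B-score, plate-corrected, over 3 SD above library mean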
# CHT inh: human CHT choline transport inhibition; Q9GZV3; CHT-expressing cells, membrane potential dye, choline response; active compounds read low; B-score at 10 µM; hit rate 0.86% among 310,000;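 active = B-score over 3 SD under the library average, and starting fluorescence ratio not unusually high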;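 also: choline stimulus applied at its EC90 after an EC20 pre-addition; B-score computed on integrated fluorescence ratio after choline addition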
# ANO1 activ: activates or potentiates the mouse TMEM16A chloride channel; B-score at 10 µM; HEK293 TMEM16A/YFP-H148Q/I152L, iodide quench fluorescence; active compounds read low; hit rate 0.3% among 340,000;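 active = fluorescence-ratio B-score plate-corrected deviation score at least 3 library SD below zero, with starting fluorescence score within 5 deviations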;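 also: channel opened by trigger with iodide after compound preincubation; score built on the fluorescence ratio of max minus min over baseline; more negative score means more quench and so TMEM16A activation or potentiation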
# ANO1 block: mouse TMEM16A channel inhibition, primary screen | Q8BHY3 | HEK293 TMEM16A/YFP iodide influx fluorescence, ionomycin | normalized B-score (activity score, 25-100; higher = stronger inhibition) at 10 µM | hit rate 1.2% among 310,000 | AID 588511;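 active = ratio plate-corrected score three or more library SD toward inhibition, starting fluorescence score within five deviations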;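 also: score derived from kinetic fluorescence span divided by baseline fluorescence per well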
# GPR7 antag cf: confirmation of human GPR7 antagonists. inhibition, % at 4.4 µM. GPR7-expressing cells, calcium fluorescence antagonist mode. shares compounds with GPR7 antag. hit rate 52% among 2,400; in the data active = inhibition above about 24%;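 also: stimulated with the GPR7 agonist NPW; 0% = agonist plus vehicle and 100% = vehicle alone without agonist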
# MCHR1 antagonist: MCHR1 (human) antagonism in GPR7 counter-screen; AID 2148; MCHR1-expressing cells, fluorescence antagonist assay; hit rate 62% among 2,400; shares compounds with GPR7 antag; inhibition, % at 4.4 µM; in the data active = inhibition above about 22%;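 also: 0% = vehicle with agonist and 100% = vehicle without agonist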
# * hit, by the source's call; i = inactive; · = no result given; ! = a repeat was not active. Most compounds without a hit are left out; they make up all but 3.7% or so of the library.
SMILES,Kir21 block,GPR7 antag,CHT allo act,CHT inh,ANO1 activ,ANO1 block,GPR7 antag cf,MCHR1 antagonist
N#CCCN1CCN(Cc2cc(-c3ccccc3)ccc2O)CC1,1.48,30.7*,i,i,i,i,2.7,12.0
O=C(O)C1(c2ccccc2)CCN(S(=O)(=O)c2ccc(Br)cc2)CC1,0,0.3,i,i,i,i,·,·
CC(c1ccncn1)N(C)C(=O)c1ccc2oc(Cc3ccccc3)nc2c1 (stereo not given),-1.56,6.2,i,i,i,i,·,·
COc1ccc(NC(=O)CSCC(=O)N(C)CC(=O)Nc2cccc3ccccc23)cc1,-0.03,·,i,i,i,i,·,·
c1ccc(OCc2nnc(-c3ccccc3)o2)cc1,0.08,21.5*,i,i,i,i,15.0,25.1*
COc1ccc(CC(=O)OCC(=O)NCCNC(=O)COC(=O)Cc2ccc(OC)cc2)cc1,0.49,·,i,i,i,i,·,·
COc1ccc(N2CCN(C(c3ccc4ncccc4c3)c3nnnn3C(C)C)CC2)cc1 (stereo not given),0.28,-2.1,i,i,i,i,·,·
CN(NC(=O)c1ccccc1F)c1ncccc1[N+](=O)[O-],0.01,-3.8,i,i,i,i,·,·
CCOc1cc(N2CCOCC2)c(OCC)cc1NC(=O)COC(=O)COc1ccc(C#N)cc1,-1.77,-13.8,i,i,i,i,·,·
Cc1cc(=O)oc2cc(OCc3nnc(-c4ccccc4Br)o3)ccc12,·,31.1*,i,i,i,i,16.9,25.4*
COc1ccc(NC(=O)N(C)C[C@H]2Oc3ccc(NC(=O)CCN4CCOCC4)cc3C(=O)N([C@H](C)CO)C[C@@H]2C)cc1,·,·,·,·,i,·,·,·
CN(CC(=O)NCc1ccc(F)cc1)CC(=O)Nc1ccc(Cl)c(C(F)(F)F)c1,0.28,28.5*,i,i,i,100*,26.7*,61.1*
c1csc(-c2nc(NCC3CCCO3)c3ccccc3n2)c1 (stereo not given),-0.92,-2.5,i,i,i,i,·,·
O=C(NCCc1c[nH]c2ccccc12)c1ccc2[nH]c(=O)c(=O)[nH]c2c1,0.41,40.2*,i,i,i,i,-22.8,12.5
COc1ccc(C2c3c(-c4ccccc4O)n[nH]c3C(=O)N2Cc2ccco2)cc1 (stereo not given),-0.07,-6.1,i,i,i,i,·,·
CCOc1ccc(NC(=O)Nc2cc(-c3ccccc3)sc2C(=O)OC)cc1,0.48,7.9,i,i,i,i,·,·
CCOc1ccccc1CNC(=O)c1cc2occc2n1C,0.77,24.0*,i,i,i,i,16.4,14.9
CC(C)C(=O)N1CCN(c2ccccc2NC(=O)Cc2ccc(Cl)cc2)CC1,-3.21,28.6*,i,i,i,i,39.0*,37.1*
COc1ccc(/C=N/NC(=O)C(N)=O)c(OC)c1OC,-0.02,-2.0,i,i,i,i,·,·
CN(C)CCC(C(=O)c1ccccc1)c1ccccn1 (stereo not given),·,·,·,·,i,·,·,·
Cc1ccc(CC(=O)Nc2ccncc2)cc1,0.13,33.3*,i,i,i,i,2.3,39.8*
FC(F)Sc1ccc(NC(=S)NCC2CCCCC2)cc1,-0.14,33.8*,i,i,i,100*,57.6*,75.4*
C#CCNC(=O)C1=C[C@@H](C(C)(C)C)C[C@@H](OCc2ccc(CO)cc2)O1,-2,-9.7,i,i,i,i,·,·
O=C(Cn1cnc2cc([N+](=O)[O-])ccc2c1=O)Nc1cccc2ccccc12,-1.71,24.9*,i,i,i,i,17.3,1.2
NC(=O)c1c(N)sc2c1CCCC2,0.3,22.9*,i,i,i,i,1.1,17.4
SMILES,Kir21 block,GPR7 antag,CHT allo act,CHT inh,ANO1 activ,ANO1 block,GPR7 antag cf,MCHR1 antagonist
CCCc1noc2c1/C(=N\O)CC(c1ccccc1)C2 (stereo not given),-0.14,22.9*,i,i,i,i,41.0*,22.8*
CCOc1ccc(-c2cc(NC(=O)c3c(F)cccc3F)c(C(=O)O)s2)cc1,2.5,51.4*,i,i,·,i,26.4*,28.2*
COc1ccc(Cn2ccnc2SCC(=O)Nc2ccccc2F)cc1,0.01,11.2,i,i,i,i,·,·
O=C(c1cc(Br)ccc1O)N1CCN(S(=O)(=O)Cc2ccccc2)CC1,·,·,·,·,i,·,·,·
C=CCn1c(O)c(N=O)c2ccccc21,0.87,-3.1,i,i,i,i,·,·
Cc1oc2c(C)c(O)ccc2c(=O)c1-c1cnn(-c2ccccc2)c1,-0.24,28.5*,i,i,i,i,19.1,3.1
CCc1ccc(C(C)NC(=S)NCc2ccc(F)cc2)cc1 (stereo not given),-0.35,31.3*,i,i,i,i,43.4*,75.3*
CCCCC(c1nnnn1C1CCCC1)N1CCN(C2CCCCC2)CC1 (stereo not given),-0.3,42.3*,i,i,i,i,47.0*,21.1
CCSc1ncc(/C=N/Nc2ccccc2)n1C,1,-13.2,i,i,i,i,·,·
O=C(CCC1CCCCC1)Nc1c2c(nn1-c1ccc(F)cc1)CS(=O)(=O)C2,1.13,32.2*,i,i,i,i,42.7*,28.9*
Cc1cccn2c(CN(C)CCC3CCCCO3)c(C(=O)N3CCCCC3)nc12 (stereo not given),0.04,38.1*,i,i,i,i,-4.9,17.7
CCOC(=O)c1c(NC(=O)CN2C(=O)C(=O)N(C(C)C)C2=O)sc(C)c1CC,·,·,·,·,i,·,·,·
COC(=O)c1ccc(NC(=O)C(=O)N2CCN(C(=S)NCCc3ccccc3)CC2)cc1,0.14,21.5*,i,i,i,i,9.9,12.5
CC(NCCCOc1cccc2ccccc12)c1ccccc1 (stereo not given),-10.3*,24.6*,i,i,i,i,56.5*,49.8*
Cc1onc(-c2c(F)cccc2Cl)c1C(=O)N(C)C1CCCCC1,1.21,-12.8,i,i,i,i,·,·
CCOc1ccc(NC(=O)Nc2cc(C(=O)O)ccc2N2CC3CC(C2)c2cccc(=O)n2C3)cc1 (stereo not given),-0.25,-5.1,i,i,i,i,·,·
Cc1cc(NC(=O)CCc2ccc(S(=O)(=O)N3CCOCC3)cc2)n(-c2ccccc2)n1,0.93,30.2*,i,i,i,i,-8.8,20.8
CC(=O)c1ccc(NC(=O)Nc2cccnc2)cc1,0.26,-2.4,i,i,i,i,·,·
O=C(CC1SC(N2CCOCC2)=NC1=O)Nc1ccc(Cl)c(C(F)(F)F)c1 (stereo not given),·,·,·,·,i,·,·,·
CC(NC(=O)c1ccc(C#N)cc1)C1CC2CCC1C2 (stereo not given),0.06,23.4*,i,i,i,i,-4.2,13.2
